A selection: hits, their analogues and other compounds. The true share with any hit is near 7.3%.
HCV inh: qHTS Assay for Inhibitors of Hepatitis C Virus (HCV); 340,000 tested, 3.4% active; Huh7.5.1 HCVcc-Cre infection, luciferase reporter, 44 h; Potency, µM (doses to about 41.8 µM), actives largely listed as inhibitors; active means well fitted inhibition curve with a large enough effect; inconclusive means small, poorly fitted or top-dose-only effect, or another doubt; inactive means no such curve, though single readings can be large or run the other way
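HCVcc-Cre virus at an moi near 0.5 was added right after compound to cells cultured 4 h from seeding (1,000 cells/well). Luciferase activity was determined 44 h later, 15 min after substrate addition at RT.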
VACV Venus inh: qHTS for Stage-Specific Inhibitors of Vaccinia Orthopoxvirus: Venus Reporter Primary qHTS; Vaccinia virus Venus reporter expression, fluorescence; Potency, µM (doses to about 36.5 µM), usual class: inhibitors; 330,000 tested, 0.46% active; calls by dose curve; tested in A549 cells; further: nearly all actives have a fitted effect of over 30% in size
FMDV inh: High Throughput Screening for Foot and Mouth Disease Virus Antivirals; AID 1159524, 2015; 410,000 tested, 1.2% active; Potency, µM (highest dose often 57.9 µM), actives largely listed as inhibitors; FMDV antiviral cell-based qHTS; calls by dose curve; tested in HEK293T cells; further: read-out not given here; nearly all actives have a fitted effect of over 45% in size
Vaccinia mCherry: qHTS for Stage-Specific Inhibitors of Vaccinia Orthopoxvirus: mCherry Reporter Primary qHTS; AID 720579, 2013; 310,000 tested, 0.63% active; Vaccinia virus mCherry reporter infection, fluorescence; Potency, µM (doses to about 36.5 µM), usual class: inhibitors; calls by dose curve; tested in A549 cells; further: nearly all actives have a fitted effect of over 35% in size
HCMV inh: qHTS Assay for inhibitors of the human cytomegalovirus (HCMV) | HFF cells, HCMV-luciferase reporter, 72 h; active compounds read low | activity change, negative = inhibition, % at 57.5 µM | 410,000 tested, 4.5% active; in the data active means activity change below about -60%; inconclusive means no clear call, values can overlap the other calls; inactive means above about -39%
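Steps: HFFs plated, 16 h 37C; compounds added; HCMV-luciferase added to MOI 1 PFU/cell; 72 h 37C; OneGlo reagent, 5 min room temperature; luminescence read, normalized to controls.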
A number is an active result; n = inactive; u = inconclusive; x = no result shown; ! = a repeat was not active; [ ] = another dose, or the depositor's remark.

SMILES	HCV inh	VACV Venus inh	FMDV inh	Vaccinia mCherry	HCMV inh
COc1ccc(CC(=O)N2CCc3cc(OC)c(OC)cc3C2COc2ccc(F)cc2)cc1OC (configuration not stated)	x	n	25.1µM	n	n
Cc1ccc(CN2CCN(Cc3c(C)nn(C(C)C)c3C)CC2CCO)o1 (configuration not stated)	n	x	n	x	-99
CC(=O)C[C@H](O)CC(=O)[C@H]1OC(=O)CC/C=C\Cc2ccccc21	n	n	n	n	-61
COc1ccc(-c2cn(CCC(=O)O)c(=O)cn2)cc1	x	x	x	x	n
NC(Cc1ccc(C(F)(F)F)cc1)c1csc(NC(=O)NCCc2ccccc2)n1 (configuration not stated)	x	11µM	u	u	-101
CC1OC(OC2C=C3CCC4C(CCC5(C)C(c6ccc(=O)oc6)CCC45O)C3(C)CC2)C(O)C(OC2OC(CO)C(O)C(O)C2O)C1O (configuration not stated)	16µM	0.0032µM	u	0.28µM	-97
CC1Oc2ccccc2C=C1/C=N/Nc1ccc(C(=O)O)cc1 (configuration not stated)	n	n	u	13µM	n
C(=N\Nc1nncc2ccccc12)/c1ccccc1	n	n	n	n	n
COc1ccc(C)cc1NC(=O)c1nn(-c2ccccc2)cc1OC	7.1µM	u	u	u	n
Cc1cc(O)c(C(=O)/C=C/c2ccccc2)c(=O)o1	n	n	11.2µM	n	-92.5
COc1cc(NC(=O)COC(=O)/C=C/c2ccc(OC)c(OC)c2)cc(OC)c1	u	n	n	n	n
Cc1ccc2nc(/C(C#N)=C\c3ccc([N+](=O)[O-])o3)[nH]c2c1	u	n	u	n	-103.1
Cc1cc(C)n(-c2nc3ccccc3nc2Nc2ccc3[nH]c(=O)[nH]c3c2)n1	11µM	n	u	n	n
CCC(=O)N1N=C(c2ccc(NS(=O)(=O)c3ccccc3)cc2)CC1c1ccco1 (configuration not stated)	11µM	x	n	x	n
O=C(CCl)c1ccc(Cc2ncc(C(F)(F)F)cc2Cl)s1	n	n	25µM	x	n
COc1ccc(CC(=O)OCC(=O)Nc2ccc3[nH]c(=O)[nH]c3c2)cc1OC	x	n	n	n	n
O=C1NC(=NCc2ccccc2)S/C1=C/c1ccc(O)cc1	u	u	n	u	-62
NC(=O)c1cccc2cc3ccccc3cc12	11.2µM	n	n	n	u
O=C(NCc1cccs1)c1ccc2sc(COCCO)nc2c1	x	n	n	n	n
CCOC(=O)c1ccccc1NC(=O)Cn1c(=O)n(-c2cccc(C)c2)c(=O)c2c1c1cc(C)ccc1n2C	x	n	n	n	n
CC(=O)c1cccc(NC(=O)CCS(=O)(=O)c2ccc(Br)s2)c1	n	n	n	n	u
Cc1ccc2c(c1)N(C(=O)CCC(=O)NCc1cccs1)CCO2	x	n	n	n	n
Cc1cc(C)n(-c2ccc(C(=O)Nc3ccc(C)c(S(=O)(=O)N4CCOCC4)c3)cc2)n1	u	n	14µM	u	-83
CSc1ccc(CN(C)C(=O)c2cc(=O)[nH]c3ccccc23)cc1	n	n	2.82µM	n	n
Cc1cc(C)c2c(CC(=O)NC(C)C)coc2c1	n	n	n	n	-61
SMILES	HCV inh	VACV Venus inh	FMDV inh	Vaccinia mCherry	HCMV inh
COCCCNC(=O)c1ccc(C(=O)NCCCOC)cc1	x	n	n	n	n
CC(=O)Nc1ccc2c(=O)n(-c3ccccc3)sc2c1	x	n	n	n	-75
COc1cc(/C=C(/C#N)c2ccc(C)cc2)ccc1Oc1ccc([N+](=O)[O-])cn1	10µM	n	x	n	n
O=C(Nc1cccc2cccnc12)c1cccc2ccccc12	u	n	n	n	u
COc1cc(OC)c(OC)cc1CNC(=O)c1cc(S(=O)(=O)N(C)c2ccccc2OC)ccc1C	u	x	28.2µM	x	n
CCN(CC)CC1CN(N=Cc2ccc([N+](=O)[O-])o2)C(=O)O1 (configuration not stated)	u	16µM	n	u	n
Cc1ccc(/C=C/c2onc(C)c2S(=O)(=O)N2CCC(C(=O)N3CCC(N(C)C(C)C)CC3)CC2)cc1	x	u	n	n	-100.7
O=C(CSc1nc(=O)n(CCN2CCOCC2)c2c1CCC2)Nc1ccc(OC(F)(F)F)cc1	u	n	u	u	-60.0
Cc1cccc(C(=O)N2CCc3cc(CNS(=O)(=O)c4ccc(Cl)s4)ccc32)c1	x	n	n	n	n
COc1cccc(N/C(SCc2cccc([N+](=O)[O-])c2)=C(/C#N)C(N)=O)c1	n	n	35µM	n	n
COc1ccc(C(=O)NNC(=S)NC(=O)c2cccs2)cc1	u	n	n	u	n
COC(=O)CSc1ncnc2c1sc1nc(-c3ccco3)c3c(c12)CC(C)(C)OC3	n	x	x	x	x
O=C(Nc1ccc(Cl)c(C(F)(F)F)c1)c1ccncc1	n	n	n	n	n
Clc1ccc(-c2nc(N3CCCCC3)nc3ccccc23)cc1	n	n	n	n	n
CCOC(=O)N1CCc2c(sc3c2c(=O)n(-c2ccc(Cl)cc2)c(=O)n3CC(C)C)C1	x	n	n	n	-65
Cc1ccc(S(=O)(=O)N2CCC(=O)c3ccccc32)cc1	x	n	n	n	n
O=S(=O)(Nc1c(O)ccc2ccccc12)c1cccc2ccccc12	n	n	n	n	x
Cc1cccc(C)c1NC(=O)C(=O)NCCCN1CCOCC1	n	2µM	u	6.31µM	n
CN(C)S(=O)(=O)c1ccc(/C(O)=C2/C(=O)C(=O)N(CCN3CCCCC3)C2c2cccnc2)cc1 (configuration not stated)	n	n	n	n	n
Cc1ccc(SCC(=O)Nc2ccccc2C(=O)N2CCOCC2)cc1	n	n	n	n	-70.9
CC(=O)Nc1cc(-c2cccc(C(=O)NCCN(C)C)c2)cn2c(-c3ccc(C(C)=O)cc3)cnc12	x	n	n	n	n
O=C(c1ccc(CS(=O)c2ccccc2Cl)o1)N1CCCCCC1 (configuration not stated)	n	n[7.34 µM]	n	n[7.34 µM]	n
O=S(=O)(c1ccccc1)N1CCN(c2ncnc3sc(-c4ccccc4)cc23)CC1	n	n	u	n	n
O=C(/C=C/c1ccc([N+](=O)[O-])cc1)c1cccs1	n	n	n	n	-76
